Screening data: PubChem BioAssay, National Center for Advancing Translational Sciences (NCATS)
The list is not random: actives were taken first. Their share in the collection is about 18%.
IL1B secr inh: inhibitors of inflammasome signaling (IL-1 beta secretion) | THP-1 LPS/ATP IL-1B secretion, AlphaLISA, 16 h; stronger effect = lower value | activity change, % at 57.5 µM | 360,000 tested, 4.7% active | AID 743279; in the data active = activity change below about -50%; inconclusive = mostly about -30% to -49%
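THP-1 cells pretreated 1 hr with compounds (up to 57.5 uM final), then stimulated with LPS (250 ng/mL final) plus ATP (1.25 mM final); secreted IL-1B measured by AlphaLISA after 16 hr, decreased signal indicating inhibition.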
TDP1 inh: inhibitors of human tyrosyl-DNA phosphodiesterase TDP1 | 350,000 tested, 0.28% active | Q9NUW8 | recombinant TDP1, AlphaScreen DNA substrate cleavage | Potency, µM (series often up to 130 µM), for inactives: at the top dose activity change, negative = inhibition, actives largely listed as inhibitors; note: potency is the fitted concentration of half-maximal effect; nearly all actives have a fitted effect of over 40% in size
Target sequence (Q9NUW8 whole entry, looked up): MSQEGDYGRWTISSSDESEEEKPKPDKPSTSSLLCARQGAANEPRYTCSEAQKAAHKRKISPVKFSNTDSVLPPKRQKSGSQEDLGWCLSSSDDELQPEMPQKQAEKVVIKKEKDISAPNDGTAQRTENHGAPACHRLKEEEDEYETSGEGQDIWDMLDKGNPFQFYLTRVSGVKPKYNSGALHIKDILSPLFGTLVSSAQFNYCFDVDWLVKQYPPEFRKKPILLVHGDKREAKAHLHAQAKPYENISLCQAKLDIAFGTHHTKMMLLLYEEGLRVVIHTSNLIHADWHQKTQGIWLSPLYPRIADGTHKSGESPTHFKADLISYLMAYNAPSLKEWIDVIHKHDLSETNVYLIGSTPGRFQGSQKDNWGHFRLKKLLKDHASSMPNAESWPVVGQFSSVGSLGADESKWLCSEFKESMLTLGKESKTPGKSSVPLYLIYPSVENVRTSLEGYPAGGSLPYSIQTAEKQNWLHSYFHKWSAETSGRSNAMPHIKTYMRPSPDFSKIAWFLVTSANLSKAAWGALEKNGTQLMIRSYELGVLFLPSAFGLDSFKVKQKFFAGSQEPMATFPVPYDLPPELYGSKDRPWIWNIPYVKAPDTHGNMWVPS
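Compounds were preincubated with Tdp1 (1 nM final) for 15 min at room temperature before substrate (15 nM final) started a 5 min reaction; beads (10 ug/ml final) were then added for 10 min before AlphaScreen detection.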
Six1-Eya2 inh: blocks human Six1 binding to Eya2 | Q15475+O00167 | AlphaScreen GST-Six1/His-Eya2 binding, biochemical; stronger effect = lower value | activity change, % (concentration not given with the values) | 360,000 tested, 0.56% active; in the data active = activity change below about -65%; inconclusive = mostly about -30% to -63%
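AlphaScreen luminescence read after one hour at 37 °C in darkness. Pin-transferred compounds met GST-Six1 and His-Eya2 protein (5X stock 250 nM/500 nM) plus glutathione donor and Ni-chelate acceptor beads (5X, 50 ug/mL).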
TDP1 cell noCPT: qHTS for Inhibitors of human tyrosyl-DNA phosphodiesterase 1 (TDP1): qHTS in cells in absence of CPT; DT40 Tdp1-/- hTDP1 cells, no CPT, ATP luminescence, 48 h; Potency, µM (doses to about 46.2 µM), without a hit: top-dose activity change, negative = growth inhibition, most hits filed as inhibitors; 420,000 tested, 15% active; note: potency is the fitted concentration of half-maximal effect; nearly all actives have a fitted effect of over 55% in size
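Growth kinetics read by CellTiter-Glo luminescence after ≥48 hr at 37 °C. Cells: DT40 Tdp1-/- stably carrying human TDP1, 400 per well, compound exposure in the absence of CPT (DMSO vehicle).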
TDP1 cell CPT: DT40-hTDP1 cell growth loss with CPT; AID 686979; Potency, µM (titrated, usually from 46.2 µM), inactives show at the top dose activity change, negative = growth inhibition, usual class: inhibitors; 420,000 tested, 12% active; chicken DT40 Tdp1-/-;hTDP1 cells + 20 nM CPT, ATP luminescence, 48 h; note: potency is the fitted concentration of half-maximal effect; nearly all actives have a fitted effect of over 55% in size
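Chicken DT40 Tdp1-/- cells stably complemented with human TDP1 were seeded at 400 cells/well in medium containing 20 nM camptothecin, exposed to pin-transferred compounds, and grown at 37 °C for at least 48 hr. Viability was read as ATP luminescence.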
CtBP-E1A inh: CtBP/E1A binding inhibition | AlphaScreen GST-E1A/His-CtBP binding, 1536-well; stronger effect = lower value | activity change, % (no concentration beside the values) | 340,000 tested, 0.49% active; in the data active = activity change below about -65%; inconclusive = mostly about -30% to -63%
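Homogeneous bead-based format: GST-tagged E1A captured on glutathione donor beads, His-tagged CtBP on nickel acceptor beads; compounds precede bead addition by 2 h at 37 °C.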
Numbers without * were called inactive; ? = inconclusive; . = no result shown; [ ] = another dose, or the depositor's remark. Unless noted, calls come from the whole dose curve; as a rule, active = well fitted curve in the direction sought with a large enough effect; inconclusive = small, poorly fitted or top-dose-only effect, or another doubt; inactive = no such curve, though single readings can be large; an effect the other way counts as inactive or inconclusive. % is set by controls: 0 for no effect and ±100 for the full control effect.

SMILES	IL1B secr inh	TDP1 inh	Six1-Eya2 inh	TDP1 cell noCPT	TDP1 cell CPT	CtBP-E1A inh
Cn1ccsc1=NC(=O)c1ccc(S(=O)(=O)C(F)F)cc1	-3.4	.	5.6	?	-23.8%	-0.8
CCn1c(SCC(=O)NCc2ccccc2)nnc1-c1c[nH]c2ccccc12	-12.2	6.7%	0.8	-12.2%	?	-3.8
C=C1NN(Cc2ccccc2)C(=O)N1c1ccc(OCc2ccccc2)cc1	.	.	.	11.2µM*	11.2µM*	.
O=C(NCCCn1ccnc1)/C(=C/c1ccco1)NC(=O)c1cccs1	13.9	2.5%	-0.1	5.6%	21.2%	.
COCCn1c(SCC(=O)N2CCCCC2)nc2c([nH]c3ccccc32)c1=O	23.6	-3.0%	3.5	?	-29.9%	2.9
CCOC(=O)C1=C(C)NC(SC)=C(C#N)C1CC(C)C (stereo not drawn)	?	0.0%	4.2	3.66µM*	3.66µM*	9.7
CC(=O)Oc1ccc2ccc(=O)oc2c1	-7.9	?	4.4	2.0%	-3.3%	3.0
CCCN(CC1CCCO1)C(=O)CCc1nnc(CCc2ccc(OC)cc2)o1 (stereo not drawn)	7.1	0.0%	3.8	?	23.1µM*	-8.3
CC(C)C1(C)NC(c2ccc3c(c2)OCO3)=CC(c2ccccc2O)N1 (stereo not drawn)	.	1.9%	.	12.6µM*	?	.
COc1ccc(CNC(=O)C(C)N2Cc3ccccc3C2=O)cc1 (stereo not drawn)	.	-1.9%	.	-20.2%	-3.3%	.
COC(=O)[C@@H]1[C@@H](C)OC(=O)N[C@H]1c1ccccc1	26.6	-5.3%	2.7	3.7%	-15.0%	3.5
CC(C)(C)NC(=O)c1cccc(NC(=O)c2ccc3c(c2)C(=O)N(C(C)(C)C)C3=O)c1	-96.0*	.	0.7	10.3µM*	?	1.1
CCOC(=O)c1c(S(=O)(=O)N2CCCC(C(=O)N3CCN(c4cc(C)ccc4C)CC3)C2)c(C)n(C)c1C (stereo not drawn)	.	-2.5%	.	9.2µM*	8.2µM*	.
O=C(Nc1ccc(C(F)(F)F)cc1)c1cc(S(=O)(=O)NC2CCCCCC2)ccc1F	.	2.6%	.	?	20.6µM*	.
c1ccc(N/N=C(\Cc2ncc[nH]2)c2ccccc2)cc1	-2.4	11.4%	-2.6	-1.3%	14.4%	9.0
Cc1cc(OCC(=O)NNC(=O)c2cccc(F)c2)ccc1Cl	-12.9	-0.4%	-3.0	-12.9%	9.0%	.
Cc1cc(O)c(C(C)(C)C)cc1Sc1cc(C(C)(C)C)c(O)cc1C	.	17.8%	.	.	.	.
COc1ccccc1CNC(=O)C1CCN(C(=O)NC2CCCCC2)CC1	6.4	2.5%	2.2	10.3%	-13.5%	11.3
Cc1cc2c(cc1S(=O)(=O)Nc1ccc(C(C)C)cc1)OCCN2C	.	.	.	16.4µM*	?	.
Cn1c(=O)c2c(-c3ccccc3)n(-c3cccc(C#N)c3)cc2n(C)c1=O	.	7.4%	.	23.1µM*	16.4µM*	.
COc1ccc(NC2=C(c3ccc(C(F)(F)F)cc3)C(=O)c3ccccc32)cc1	.	7.5%	.	?	?	.
COc1ccc(S(=O)(=O)N2CCCCC2c2cc(C(=O)NC(C)C)no2)cc1 (stereo not drawn)	-10.5	.	-3.1	-18.7%	-23.5%	-1.9
O=C(OCc1ccc(F)cc1)c1cc(S(=O)(=O)N2CCCCC2)ccc1N1CCOCC1	-5.1	-16.6%	-0.8	11.6µM*	29.1µM*	-1.7
FC(F)(F)c1nc2ccccc2nc1N/N=C\c1ccccc1	10.9	14.3%	?	18.4µM*	20.6µM*	?
COC(=O)c1ccccc1NC(=O)Cn1cnc([N+](=O)[O-])c1	0.0	.	1.2	13.1%	11.6%	8.6
SMILES	IL1B secr inh	TDP1 inh	Six1-Eya2 inh	TDP1 cell noCPT	TDP1 cell CPT	CtBP-E1A inh
O=C(O)c1ccc(NS(=O)(=O)c2ccc3c(c2)C(=O)c2ccccc2C3=O)cc1	-10.3	-7.7%	-71.7*	-1.6%	-0.7%	?
Cc1ccc2oc(=O)cc(/C=C/c3ccccc3)c2c1	-28.9	0.0%	2.9	?	?	-1.5
C=C(C)C(=O)OCCCCCCOc1ccc(C(=O)O)cc1	18.0	25.1µM*	?	-15.1%	3.9%	5.0
O=C(NC(=S)Nc1ccccc1Cl)C1CC1	14.0	-1.6%	-4.2	10.7%	-10.7%	-5.5
COc1ccc(NC(=O)c2cc(-c3cc(F)ccc3OC(C)C)n[nH]2)c(C)c1	-25.8	.	-7.9	16.4µM*	?	3.0
COc1c(C)cc(S(=O)(=O)Nc2cccc(-c3ccc(N4CCOCC4)nn3)c2)c(C)c1C	.	11.2%	.	?	23.1µM*	.
Cc1ccc(C2CC(c3cccc(Cl)c3)n3nc(N)nc3N2)cc1 (stereo not drawn)	-22.4	8.7%	-2.1	18.4µM*	14.6µM*	2.5
Cc1ccc2nc(-c3ccc(NC(=O)CSc4ccccc4)cc3)[nH]c2c1	33.6	0.0%	-2.5	16.4µM*	10.3µM*	2.2
Cc1c(CCNC(=O)c2ccc(Br)o2)sc2nc(-c3ccc(F)cc3)nn12	.	10.4%	.	4.61µM*	11.6µM*	.
CCOc1ccc(S(=O)(=O)Nc2ccc(-c3ccc(N4CCCC4)nn3)cc2)cc1	.	3.0%	.	-12.7%	1.6%	.
CCCCNc1c(C(=O)OCC)c(C)nc2c1cnn2CC	0.6	5.7%[56.1 µM]	9.2	20.6µM*	13µM*	6.8
Cc1cccc(N2CCN(c3nnnn3-c3ccccc3)CC2C)c1 (stereo not drawn)	-13.9	1.5%	0.0	?	?	-10.4
CC1CCN(S(=O)(=O)c2ccc3c(c2)N(CC(=O)Nc2ccc(F)c(Cl)c2)C(=O)CO3)CC1	.	-2.6%	.	14.6µM*	23.1µM*	.
CCCC[C@@H]1Cc2[nH][nH]c(=O)c2[C@H](c2cccc3ccccc23)O1	-13.3	.	-11.5	-23.5%	4.5%	-3.1
CN(Cc1ccccc1)CC(O)COc1ccc(CNCCOc2cccnc2)cc1 (stereo not drawn)	11.8	0.0%	0.3	-11.8%	-11.1%	-21.0
Cc1ccc(NS(=O)(=O)c2cc(NC(=O)c3ccc4c(c3)NC(=O)CS4)ccc2Cl)c(C)c1	?	-2.7%	-13.1	25.9µM*	?	-16.7
Cc1ccccc1NC(=O)c1ccc(F)c(S(=O)(=O)N(C)Cc2ccccc2)c1	.	5.2%	.	20.6µM*	?	.
